Rev-erbA mod – modulates human Rev-erb alpha binding to DNA | activity, % at 10 µM | AID 1259318 | P20393 | Rev-erbα–FITC-DNA binding, fluorescence polarization, 90 min | 370,000 compounds, 0.79% hits;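 active = activity above about 14%, limit read from the data; passing the limit was not always enough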;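 note: 0% = DMSO wells with 35 nM protein and 100% = DMSO wells with 750 nM protein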
PG9 Ab binder – PG9 antibody binding by small molecule. 360,000 compounds, 0.43% hits. inhibition, % at 6.7 µM. AID 624416. TR-FRET gp120-PG9 antibody binding; in the data active = inhibition above about 8.5%
aDG glyco act – increases alpha dystroglycan glycosylation. Pro5-aDG cells, alpha-DG glycosylation AlphaScreen (IIH6); 0% Pro5, 100% B10-LARGE cell signal. activation, % at 10 µM. 360,000 compounds, 0.22% hits. AID 624168;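 active = activation of at least 8% versus controls, or a plate z-score of at least 8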;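 note: Pro5 are CHO cells carrying HIG-tagged alpha-DG that lacks glycosylation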
EBNA-1 inh – blocks EBNA-1 binding to DNA; 300,000 compounds, 0.34% hits; inhibition, % at 14.8 µM; EBNA-1 DNA binding, fluorescence polarization; in the data active = inhibition above about 28%
NCF1 inh – blocks human p47phox regulatory protein of NADPH oxidases; inhibition, % at 24.7 µM; p47phox/p22phox peptide binding, fluorescence polarization, 2 h; P14598; 220,000 compounds, 0.53% hits;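 active = inhibition above about 30%, limit read from the data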;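 note: 0% = p47phox with labelled peptide and 100% = labelled peptide alone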
Target sequence (P14598 whole entry, looked up): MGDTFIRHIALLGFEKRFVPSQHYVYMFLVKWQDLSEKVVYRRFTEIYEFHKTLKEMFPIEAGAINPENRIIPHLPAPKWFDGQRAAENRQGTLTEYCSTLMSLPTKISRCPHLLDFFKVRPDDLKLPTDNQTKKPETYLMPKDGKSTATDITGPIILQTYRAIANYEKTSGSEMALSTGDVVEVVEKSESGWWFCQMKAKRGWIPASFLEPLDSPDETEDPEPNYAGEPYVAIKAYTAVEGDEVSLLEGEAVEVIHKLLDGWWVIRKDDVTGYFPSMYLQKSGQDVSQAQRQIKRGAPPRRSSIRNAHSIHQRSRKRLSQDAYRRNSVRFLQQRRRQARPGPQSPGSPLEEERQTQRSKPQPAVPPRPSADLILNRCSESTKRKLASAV
ZTA counter – ZTA (EBV) inhibition in EBNA-1 counter-screen. P03206. inhibition, % at 11 µM. ZTA-DNA binding, fluorescence polarization. 320,000 compounds, 0.15% hits; in the data active = inhibition above about 33%
Target sequence (P03206 whole entry, looked up): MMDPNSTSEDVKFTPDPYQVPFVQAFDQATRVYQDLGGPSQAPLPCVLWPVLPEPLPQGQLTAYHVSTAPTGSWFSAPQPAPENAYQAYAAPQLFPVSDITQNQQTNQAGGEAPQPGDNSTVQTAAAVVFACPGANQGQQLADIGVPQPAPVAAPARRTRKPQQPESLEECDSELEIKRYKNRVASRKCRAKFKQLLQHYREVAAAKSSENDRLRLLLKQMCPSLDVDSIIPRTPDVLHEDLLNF
* = called active by the depositor; · = no result given; + = active, no number. Sampled rows, rich in hits. Any-hit rate of the full collection: about 1.9%.

SMILES | Rev-erbA mod | PG9 Ab binder | aDG glyco act | EBNA-1 inh | NCF1 inh | ZTA counter
O=C(CSc1cccc[n+]1[O-])Nc1cc2c(cc1Cl)C(=O)c1ccccc1C2=O | -32 | 0 | 0 | -13 | 33* | 3
CC(=O)CC[C@@H]1CC[C@]2(CCCN(S(=O)(=O)C3CCCCC3)C2)O1 | -2 | · | · | · | · | ·
Cc1cc(C2N=C(N)Nc3nc4ccccc4n32)c(C)n1-c1ccccc1Cl (stereo not given) | 1 | -3 | 0 | 5 | 41* | 2
CCOC(=O)[C@@]12CCCC=C1N(CCc1ccc(Cl)cc1)C(=O)[C@H]2CC(=O)N1CCCC1 | 4 | · | · | · | · | ·
CCOC(=O)C1CCCN(S(=O)(=O)c2ccc(S(=O)(=O)N(CC)CC)cc2)C1 (stereo not given) | -3 | 0 | 7.4* | 0 | -3 | 16
CN(CCc1ccccc1)C(=O)c1ccc2c(c1)ncn2C1CCCCC1 | -4 | · | · | · | · | ·
CC[C@@H]1/C(=C/c2ccccc2)N2C(=O)C[C@@H](c3ccccc3)N=C2N1Cc1ccc(OC)cc1OC | 3 | · | · | · | · | ·
O=C(O)CSc1cc(NS(=O)(=O)c2cccc([N+](=O)[O-])c2)c2ccccc2c1O | 2 | -2 | 2.6* | · | 11 | ·
Cc1cccc(C)c1NC(=S)/N=C/N(C)C | 0 | -2 | 1 | -17 | 91* | -2
CC(=O)CC[C@H]1CC[C@]2(CCCN(C(=O)c3ccco3)C2)O1 | 6 | · | · | · | · | ·
Cn1c(=O)c2c(-c3ccccc3)n(C3CCCCC3)cc2n(C)c1=O | 0 | -1 | 0 | -7 | 57* | -6
Cc1ccc2oc(-c3cccc(NC(=O)/C=C/c4cccc([N+](=O)[O-])c4)c3C)nc2c1 | -8 | -1 | 0 | 28* | 3 | 11
CCn1cnc2sc(C(=O)N3CCN(Cc4ccc5c(c4)OCO5)CC3)c(C)c2c1=O | 2 | -1 | · | -6 | 85* | 6
OC(c1ccc(F)cc1)c1nc(-c2ccc(Cl)cc2)cs1 (stereo not given) | -5 | 0 | 0 | · | · | ·
CCC(C)N1CC(C(=O)O)CC1=O (stereo not given) | 11 | 1 | 0 | 1 | 47* | 8
C=CCN1C(=O)[C@@H](CC(=O)N2CCN(C(=O)C3CC3)CC2)[C@]2(C(=O)OCC)CCCCC/C=C/12 | -4 | · | · | · | · | ·
COC(=O)[C@]12C[C@H](CC(=O)NCc3ccc(OC)c(OC)c3)C(=O)N(Cc3ccco3)C1=C[C@H](C(C)C)O[C@@H]2C1CC1 | 1 | · | · | · | · | ·
Cc1cc(O)c(/C=N/Nc2ccc(Cl)cc2)c(=O)o1 | 3 | -14 | 6.5* | 2 | -27 | -13
O=S1(=O)CC2c3ccc(F)cc3CN2CN1CCc1ccccc1 (stereo not given) | 3 | · | · | · | · | ·
CC(C)C[C@H]1COc2cc(Br)ccc2S(=O)(=O)N1Cc1cn(CCC2OCCCO2)nn1 | -2 | · | · | · | · | ·
COc1ccc(-n2c(SCC(=O)NNC(=S)Nc3ccccc3)nc3ccccc3c2=O)cc1 | -1 | · | · | · | · | ·
CCOc1ccc(Nc2nc(N)nc(CSC(=S)N3CCOCC3)n2)cc1 | 1 | -2 | 0 | -10 | 125* | -10
COc1c2ccoc2nc2c(OC)c(OCC(OC(C)=O)C(C)(C)O)ccc12 (stereo not given) | 5 | 0 | 0 | -3 | 161* | 13
N=C1CCC(=N)c2c1c(O)c1ccccc1c2O | · | · | 0 | 25 | 125* | 37*
O=C(Nc1ccc(NC(=O)c2cccc([N+](=O)[O-])c2)cc1)c1cccc([N+](=O)[O-])c1 | 5 | -2 | 0 | 8 | · | -5
SMILES | Rev-erbA mod | PG9 Ab binder | aDG glyco act | EBNA-1 inh | NCF1 inh | ZTA counter
CC(C)C[C@H]1COc2cc(Br)ccc2S(=O)(=O)N1Cc1cn(Cc2ccco2)nn1 | 4 | · | · | · | · | ·
O=[N+]([O-])O[C@@H]1CO[C@H]2[C@@H]1OC[C@@H]2O | -10 | · | · | · | · | ·
COc1ccc(-c2cc(C(F)(F)F)n3nc(N)nc3n2)cc1 | -7 | · | 0 | 0 | -9 | 0
CC(C)CCN1CCN(C2CSCCSC2)CC1CCO (stereo not given) | -2 | -1 | 0 | -6 | 42* | -2
CSc1nc(N)nc(SCC(=O)OC(C)C)c1C#N | -1 | -1 | 0 | -4 | -10 | -1
O=C(NCc1cccnc1)O[C@H]1CC[C@@]23CCCN2C(=O)CCC[C@H]3C1 | -2 | · | · | · | · | ·
COc1ccccc1CN(C(=O)CCl)C(C(=O)NC1CCCCC1)c1ccncc1 (stereo not given) | · | · | 0 | -4 | 43* | 12
O=C(O)CCCC(=O)NCc1c(Cl)cccc1Sc1ccc(Cl)cc1 | 2 | -1 | 0 | 6 | 34* | -5
CN(C)c1ccc(C(c2ccc(N(C)C)cc2)c2ccc([N+](=O)[O-])cc2)cc1 | -4 | -1 | -1 | 5 | 37* | 18
CCc1ccc(NC2=CC(=O)C(=O)c3ccccc32)cc1 | · | -21 | 5.4* | · | · | ·
O=C(COc1ccccc1[N+](=O)[O-])Nc1ccc(NC(=O)c2cc3ccccc3o2)cc1 | -25 | -2 | 0 | 5 | 32* | -2
CC1=C2NC(N)=[N+](Cc3ccc4c(c3)OCO4)CC2n2c(=O)n(-c3ccccc3)c(=O)n2C1 (stereo not given) | -3 | · | · | · | · | ·
CN(O)C(=O)Nc1ccc([N+](=O)[O-])cc1 | 5 | -3 | 0 | 5 | 128* | -4
Cc1ccc(Cn2c(=N)n(CC(=O)c3ccccc3)c3ccccc32)cc1 | -1 | 0 | 12* | -4 | -34 | -7
CCCCC(=O)N1CCN(C(=O)c2ccc3c(c2)nc(C)n3C2CCCC2)CC1 | -8 | · | · | · | · | ·
O=C1/C(=C/c2ccc(C(=O)O)cc2)CCC/C1=C\c1ccc(C(=O)O)cc1 | -5 | -1 | 0 | 3 | -1 | 61*
CCSc1ccc(-c2ccc(C)cc2)nn1 | -2 | -1 | 0 | · | 37* | ·
C=CCOc1c(CNc2nccs2)cccc1OCC | 0 | -2 | 0 | -7 | 36* | 12
CC1(C)C(/C=C/C=C/C=C/C=C2\N(CCCCS(=O)(=O)O)c3ccc4ccccc4c3C2(C)C)=[N+](CCCCS(=O)(=O)[O-])c2ccc3ccccc3c21 | · | · | 0 | 51* | · | 61*
COC(=O)[C@]12C[C@H](CC(=O)NCc3ccc(OC)c(OC)c3)C(=O)N(Cc3ccc(Cl)cc3Cl)C1=C[C@H](C(C)(C)C)O[C@@H]2C | 1 | · | · | · | · | ·
CCN(CC)C(=O)CC[C@H]1CC[C@]2(CCCN(C(=O)c3ccccc3)C2)O1 | -7 | · | · | · | · | ·
N#Cc1cc2cc3c(cc2nc1SCC(=O)N1CCCC1)OCCO3 | · | · | 0 | -3 | · | 4
O=C(O)c1cc(O)c2c(c1)[C@H]([C@H]1c3cc(C(=O)O)cc(O)c3C(=O)c3c(O[C@@H]4O[C@H](CO)[C@@H](O)[C@H](O)[C@H]4O)cccc31)c1cccc(OC3O[C@H](CO)[C@@H](O)[C@H](O)[C@H]3O)c1C2=O (stereo not given in full) | -49 | -6 | 0 | 94* | · | 14
CC(C)c1ccc(S(=O)(=O)/N=C2/C=C(Sc3ncn[nH]3)C(=O)c3ccccc32)cc1 | · | · | 0 | -15 | 50* | 27
CC(C)(C)c1ccc(S(=O)(=O)N2CCCC(C(=O)NCc3ccco3)C2)cc1 (stereo not given) | 3 | · | · | · | · | ·
